In publication PMC7862700, “An all-to-all approach to the identification of sequence-specific readers for epigenetic DNA modifications on cytosine” one finds binding signal data, which are given here for eight sequences.

Holding throughout (assay): DAPPL (digital affinity profiling via proximity ligation, sequencing); 10 mM Tris-HCl pH 7.5, 50 mM NaCl, 1 mM DTT, 4% glycerol, room temperature, 30 min; GST-TFs on glutathione beads, 16-mer random dsDNA library, 0.1% formaldehyde crosslink after washing; high values mean tight binding
The target of one test is T1, FEV (Homo sapiens, UniProt Q99581 1-238).
T1 sequence: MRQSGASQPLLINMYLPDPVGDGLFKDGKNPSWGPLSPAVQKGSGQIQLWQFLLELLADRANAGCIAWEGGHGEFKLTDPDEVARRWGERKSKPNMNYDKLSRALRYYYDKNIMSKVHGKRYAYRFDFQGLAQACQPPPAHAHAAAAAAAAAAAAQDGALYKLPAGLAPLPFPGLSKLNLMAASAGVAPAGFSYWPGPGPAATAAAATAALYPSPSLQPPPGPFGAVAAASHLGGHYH
The note with it: protein: recombinant; tags: N-terminal GST; dsDNA, one strand shown. In outline:
(§1)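 A tag-only sample was pooled with DNA-barcoded human transcription factors that had been expressed in yeast as GST fusions and captured on glutathione beads. The pools were incubated for 30 min at room temperature with 200 nmole of a random double-stranded 16-mer DNA library in Tris/NaCl/DTT/glycerol buffer, then washed, crosslinked with 0.1% formaldehyde, proximity-ligated (BsaI/T4 ligase, 1 h, 37 °C), PCR-amplified and sequenced on an Illumina NextSeq500. Binding signal is each hexamer's read frequency for a factor divided by its frequency for the tag-only sample.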

A further test deals with ETV5 (Homo sapiens, UniProt P41161 1-510). As to conditions: protein: recombinant; tags: N-terminal GST; dsDNA, one strand shown. In a few lines: as §1
Sequence of ETV5 (P41161 whole entry): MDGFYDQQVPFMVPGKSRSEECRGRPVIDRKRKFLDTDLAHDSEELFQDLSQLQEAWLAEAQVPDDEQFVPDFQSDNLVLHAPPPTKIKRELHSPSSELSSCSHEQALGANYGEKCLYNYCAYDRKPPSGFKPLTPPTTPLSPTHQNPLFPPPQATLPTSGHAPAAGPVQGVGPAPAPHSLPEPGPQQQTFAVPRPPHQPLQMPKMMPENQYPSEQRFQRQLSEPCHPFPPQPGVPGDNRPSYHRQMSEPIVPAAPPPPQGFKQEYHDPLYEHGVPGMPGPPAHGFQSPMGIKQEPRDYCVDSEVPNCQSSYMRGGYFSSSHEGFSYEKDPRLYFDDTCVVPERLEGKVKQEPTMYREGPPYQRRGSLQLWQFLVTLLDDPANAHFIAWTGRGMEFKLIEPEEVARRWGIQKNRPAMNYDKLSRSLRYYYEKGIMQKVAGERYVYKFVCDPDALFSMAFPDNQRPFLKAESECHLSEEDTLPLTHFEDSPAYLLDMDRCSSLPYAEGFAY
Another test concerns the target HSF1 (Homo sapiens, UniProt Q00613 1-529). As to conditions: protein: recombinant; tags: N-terminal GST; chain copies: 3; dsDNA, one strand shown. In outline: as §1
The target in another test is T2, SPIC (Homo sapiens, UniProt Q8N5J4 1-248).
T2 sequence: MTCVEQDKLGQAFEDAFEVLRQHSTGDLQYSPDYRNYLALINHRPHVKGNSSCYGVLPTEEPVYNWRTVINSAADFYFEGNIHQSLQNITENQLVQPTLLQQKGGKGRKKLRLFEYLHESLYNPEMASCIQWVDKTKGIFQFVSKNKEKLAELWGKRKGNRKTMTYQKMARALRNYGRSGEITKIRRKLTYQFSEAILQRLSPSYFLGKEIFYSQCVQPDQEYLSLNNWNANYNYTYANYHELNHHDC
The note with it: protein: recombinant; tags: N-terminal GST; dsDNA, one strand shown. In a few lines:
as §1

For a further test, the target named is ELF4 (Homo sapiens, UniProt Q99607 1-663). As to conditions: protein: recombinant; tags: N-terminal GST; dsDNA, one strand shown. In outline: as §1
Sequence of ELF4 (Q99607 whole entry): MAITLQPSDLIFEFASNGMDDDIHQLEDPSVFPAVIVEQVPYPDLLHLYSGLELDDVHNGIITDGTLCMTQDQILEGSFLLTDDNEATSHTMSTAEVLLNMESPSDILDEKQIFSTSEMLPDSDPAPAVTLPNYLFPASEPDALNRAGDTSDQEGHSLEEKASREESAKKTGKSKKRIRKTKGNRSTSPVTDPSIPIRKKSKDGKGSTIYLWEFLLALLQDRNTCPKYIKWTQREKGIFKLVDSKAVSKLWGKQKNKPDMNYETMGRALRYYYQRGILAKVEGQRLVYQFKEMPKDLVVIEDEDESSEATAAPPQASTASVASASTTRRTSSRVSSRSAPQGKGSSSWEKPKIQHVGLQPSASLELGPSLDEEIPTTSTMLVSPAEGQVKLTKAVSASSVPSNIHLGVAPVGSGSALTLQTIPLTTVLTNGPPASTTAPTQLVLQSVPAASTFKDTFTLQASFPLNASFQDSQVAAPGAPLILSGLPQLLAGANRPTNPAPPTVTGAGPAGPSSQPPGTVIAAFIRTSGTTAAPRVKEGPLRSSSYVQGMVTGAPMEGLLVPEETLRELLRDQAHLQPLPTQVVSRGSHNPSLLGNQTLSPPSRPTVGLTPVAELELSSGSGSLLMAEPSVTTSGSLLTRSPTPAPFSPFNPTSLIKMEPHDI
The target in another test is T3, ELK4 (Homo sapiens, UniProt P28324-2 1-405).
T3 sequence: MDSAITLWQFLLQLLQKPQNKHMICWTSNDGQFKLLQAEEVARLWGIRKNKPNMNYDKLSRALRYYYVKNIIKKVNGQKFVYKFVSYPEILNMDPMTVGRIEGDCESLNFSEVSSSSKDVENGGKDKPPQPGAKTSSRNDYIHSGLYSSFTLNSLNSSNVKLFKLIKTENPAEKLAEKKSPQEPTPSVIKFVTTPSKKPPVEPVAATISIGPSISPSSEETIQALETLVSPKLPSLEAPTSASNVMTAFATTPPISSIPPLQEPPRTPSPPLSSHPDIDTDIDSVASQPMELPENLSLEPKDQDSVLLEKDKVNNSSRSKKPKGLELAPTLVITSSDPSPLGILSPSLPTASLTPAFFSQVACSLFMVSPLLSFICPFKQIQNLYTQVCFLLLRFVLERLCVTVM
The note with it: protein: recombinant; tags: N-terminal GST; dsDNA, one strand shown. In a few lines:
as §1

The next test concerns the target T4, ETV2 (Homo sapiens, UniProt O00321 1-342).
T4 sequence: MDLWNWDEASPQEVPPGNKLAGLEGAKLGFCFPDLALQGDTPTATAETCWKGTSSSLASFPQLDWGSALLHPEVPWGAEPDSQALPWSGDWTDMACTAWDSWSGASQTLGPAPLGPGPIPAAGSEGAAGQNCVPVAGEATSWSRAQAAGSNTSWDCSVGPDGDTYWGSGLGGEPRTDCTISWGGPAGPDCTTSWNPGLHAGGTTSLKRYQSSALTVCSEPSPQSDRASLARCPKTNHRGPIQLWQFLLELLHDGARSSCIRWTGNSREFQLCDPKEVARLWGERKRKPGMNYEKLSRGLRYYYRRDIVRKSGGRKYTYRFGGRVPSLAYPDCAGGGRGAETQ
The note with it: protein: recombinant; tags: N-terminal GST; dsDNA, one strand shown. In a few lines: as §1

A further test concerns the target T5, ELF3 (Homo sapiens, UniProt P78545 1-371).
T5 sequence: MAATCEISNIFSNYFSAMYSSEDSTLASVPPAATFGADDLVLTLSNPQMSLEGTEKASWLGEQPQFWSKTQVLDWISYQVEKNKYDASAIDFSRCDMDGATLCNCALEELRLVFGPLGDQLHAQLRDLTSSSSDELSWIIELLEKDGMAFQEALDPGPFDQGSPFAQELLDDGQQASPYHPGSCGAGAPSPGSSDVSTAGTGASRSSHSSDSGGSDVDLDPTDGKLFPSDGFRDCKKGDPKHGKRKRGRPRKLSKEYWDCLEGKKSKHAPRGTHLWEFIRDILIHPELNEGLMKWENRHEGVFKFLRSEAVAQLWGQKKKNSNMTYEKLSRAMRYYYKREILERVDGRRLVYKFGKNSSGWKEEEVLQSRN
The note with it: protein: recombinant; tags: N-terminal GST; dsDNA, one strand shown. In outline: as §1

For a further test, the target named is CRX (Homo sapiens, UniProt O43186 1-299). The note with it: protein: recombinant; tags: N-terminal GST; dsDNA, one strand shown. In outline: as §1
Sequence of CRX (O43186 whole entry): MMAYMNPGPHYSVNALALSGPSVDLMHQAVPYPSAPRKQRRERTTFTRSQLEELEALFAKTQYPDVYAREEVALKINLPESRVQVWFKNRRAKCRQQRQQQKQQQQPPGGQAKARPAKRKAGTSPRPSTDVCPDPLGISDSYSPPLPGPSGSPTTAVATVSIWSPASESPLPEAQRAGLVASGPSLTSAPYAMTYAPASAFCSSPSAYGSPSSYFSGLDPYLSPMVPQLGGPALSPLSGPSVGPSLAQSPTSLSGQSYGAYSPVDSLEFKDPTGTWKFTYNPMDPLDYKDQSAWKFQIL
Another test addresses ETV1 (Homo sapiens, UniProt P50549 1-477). The note with it: protein: recombinant; tags: N-terminal GST; dsDNA, one strand shown. In outline: as §1

Sequence of HSF1 (Q00613 whole entry): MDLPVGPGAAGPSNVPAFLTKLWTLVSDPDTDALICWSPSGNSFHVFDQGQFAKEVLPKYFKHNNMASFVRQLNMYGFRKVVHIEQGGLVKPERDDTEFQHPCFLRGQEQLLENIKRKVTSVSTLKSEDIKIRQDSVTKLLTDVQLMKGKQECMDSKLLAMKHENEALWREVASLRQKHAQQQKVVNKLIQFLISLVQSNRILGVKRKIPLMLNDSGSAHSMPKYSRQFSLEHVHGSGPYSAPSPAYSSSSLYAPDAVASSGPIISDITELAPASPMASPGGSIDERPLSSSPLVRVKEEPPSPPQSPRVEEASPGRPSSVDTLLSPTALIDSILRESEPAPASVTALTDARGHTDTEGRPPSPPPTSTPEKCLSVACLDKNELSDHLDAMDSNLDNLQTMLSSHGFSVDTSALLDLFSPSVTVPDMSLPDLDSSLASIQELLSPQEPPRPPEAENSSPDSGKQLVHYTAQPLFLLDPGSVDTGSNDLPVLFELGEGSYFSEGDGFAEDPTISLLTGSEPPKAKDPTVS
Sequence of ETV1 (P50549 whole entry): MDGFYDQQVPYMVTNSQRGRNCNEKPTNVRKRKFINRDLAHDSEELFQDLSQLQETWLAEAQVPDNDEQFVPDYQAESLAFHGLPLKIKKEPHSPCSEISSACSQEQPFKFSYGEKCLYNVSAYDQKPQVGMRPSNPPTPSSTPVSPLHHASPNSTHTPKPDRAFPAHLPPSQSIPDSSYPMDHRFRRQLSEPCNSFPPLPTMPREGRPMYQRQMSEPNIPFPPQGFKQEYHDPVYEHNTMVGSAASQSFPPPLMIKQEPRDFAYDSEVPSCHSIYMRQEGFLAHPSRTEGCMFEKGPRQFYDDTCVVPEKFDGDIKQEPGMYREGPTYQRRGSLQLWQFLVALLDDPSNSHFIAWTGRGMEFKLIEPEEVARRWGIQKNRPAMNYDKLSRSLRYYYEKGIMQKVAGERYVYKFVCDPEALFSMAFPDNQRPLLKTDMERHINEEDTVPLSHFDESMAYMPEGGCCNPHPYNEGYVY

Turning to TATTTG, the binding signal in the test with FEV was 1.39 fold enrichment (6-mer frequency, TF over GST control); with ETV5, 1.47 fold enrichment (6-mer frequency, TF over GST control); with HSF1, 1.43 fold enrichment (6-mer frequency, TF over GST control); with SPIC it was 1.25 fold enrichment (6-mer frequency, TF over GST control); with ELF4, 1.3 fold enrichment (6-mer frequency, TF over GST control); with ELK4, 1.26 fold enrichment (6-mer frequency, TF over GST control). Moreover, the binding signal is 1.27 fold enrichment (6-mer frequency, TF over GST control) with ETV2; 1.45 fold enrichment (6-mer frequency, TF over GST control) in the test with ELF3; 1.71 fold enrichment (6-mer frequency, TF over GST control) with CRX; 1.4 fold enrichment (6-mer frequency, TF over GST control) with ETV1.

In the case of CTAATG, the binding signal with FEV was 1.16 fold enrichment (6-mer frequency, TF over GST control); in the test with ETV5, 1.25 fold enrichment (6-mer frequency, TF over GST control); in the test with HSF1 it was 1.31 fold enrichment (6-mer frequency, TF over GST control); with SPIC it was 1.35 fold enrichment (6-mer frequency, TF over GST control); in the test with ELF4 it was 1.36 fold enrichment (6-mer frequency, TF over GST control); with ELK4, 1.34 fold enrichment (6-mer frequency, TF over GST control). In addition, the binding signal with ETV2 is 1.12 fold enrichment (6-mer frequency, TF over GST control); in the test with ELF3 it was 1.27 fold enrichment (6-mer frequency, TF over GST control); in the test with CRX, 1.6 fold enrichment (6-mer frequency, TF over GST control); with ETV1, 1.29 fold enrichment (6-mer frequency, TF over GST control).

For ATAAAT, the binding signal is 1.11 fold enrichment (6-mer frequency, TF over GST control) with FEV; 1.22 fold enrichment (6-mer frequency, TF over GST control) with ETV5; 1.41 fold enrichment (6-mer frequency, TF over GST control) with HSF1; 1.16 fold enrichment (6-mer frequency, TF over GST control) in the test with SPIC; 1.16 fold enrichment (6-mer frequency, TF over GST control) with ELF4; 1.17 fold enrichment (6-mer frequency, TF over GST control) with ELK4. Also, the binding signal in the test with ETV2 was 1.13 fold enrichment (6-mer frequency, TF over GST control); with ELF3, 1.24 fold enrichment (6-mer frequency, TF over GST control); in the test with CRX, 1.75 fold enrichment (6-mer frequency, TF over GST control); with ETV1 it was 1.13 fold enrichment (6-mer frequency, TF over GST control).

In the case of GATGCT, the binding signal with FEV was 1.23 fold enrichment (6-mer frequency, TF over GST control); with ETV5, 1.29 fold enrichment (6-mer frequency, TF over GST control); with HSF1, 1.13 fold enrichment (6-mer frequency, TF over GST control); with SPIC, 1.35 fold enrichment (6-mer frequency, TF over GST control); in the test with ELF4 it was 1.26 fold enrichment (6-mer frequency, TF over GST control); in the test with ELK4 it was 1.28 fold enrichment (6-mer frequency, TF over GST control). Moreover, the binding signal is 1.18 fold enrichment (6-mer frequency, TF over GST control) with ETV2; 1.3 fold enrichment (6-mer frequency, TF over GST control) in the test with ELF3; 1.06 fold enrichment (6-mer frequency, TF over GST control) with CRX; 1.27 fold enrichment (6-mer frequency, TF over GST control) with ETV1.

Consider CTGCAA, for which the binding signal was 1.29 fold enrichment (6-mer frequency, TF over GST control) in the test with FEV; 1.3 fold enrichment (6-mer frequency, TF over GST control) with ETV5; 1.14 fold enrichment (6-mer frequency, TF over GST control) with HSF1; 1.2 fold enrichment (6-mer frequency, TF over GST control) with SPIC; 1.23 fold enrichment (6-mer frequency, TF over GST control) in the test with ELF4; 1.32 fold enrichment (6-mer frequency, TF over GST control) in the test with ELK4. In addition, the binding signal with ETV2 was 1.07 fold enrichment (6-mer frequency, TF over GST control); with ELF3, 1.4 fold enrichment (6-mer frequency, TF over GST control); with CRX, 1.05 fold enrichment (6-mer frequency, TF over GST control); in the test with ETV1, 1.24 fold enrichment (6-mer frequency, TF over GST control).

Consider CGTTAA, for which the binding signal with FEV is 1.18 fold enrichment (6-mer frequency, TF over GST control); with ETV5 it was 1.21 fold enrichment (6-mer frequency, TF over GST control); with HSF1, 1.31 fold enrichment (6-mer frequency, TF over GST control); with SPIC it was 1.34 fold enrichment (6-mer frequency, TF over GST control); in the test with ELF4, 1.12 fold enrichment (6-mer frequency, TF over GST control); in the test with ELK4, 1.07 fold enrichment (6-mer frequency, TF over GST control). Further, the binding signal is 1.36 fold enrichment (6-mer frequency, TF over GST control) in the test with ETV2; 1.27 fold enrichment (6-mer frequency, TF over GST control) with ELF3; 1.7 fold enrichment (6-mer frequency, TF over GST control) with CRX; 1.09 fold enrichment (6-mer frequency, TF over GST control) with ETV1.

Turning to TAGTAT, the binding signal with FEV is 1.28 fold enrichment (6-mer frequency, TF over GST control); with ETV5 it was 1.33 fold enrichment (6-mer frequency, TF over GST control); with HSF1, 1.55 fold enrichment (6-mer frequency, TF over GST control); with SPIC it was 1.43 fold enrichment (6-mer frequency, TF over GST control); with ELF4, 1.3 fold enrichment (6-mer frequency, TF over GST control); with ELK4, 1.31 fold enrichment (6-mer frequency, TF over GST control). For the same sequence, the binding signal in the test with ETV2 was 1.34 fold enrichment (6-mer frequency, TF over GST control); with ELF3, 1.3 fold enrichment (6-mer frequency, TF over GST control); with CRX it was 1.68 fold enrichment (6-mer frequency, TF over GST control); in the test with ETV1, 1.23 fold enrichment (6-mer frequency, TF over GST control).

For TGGATG, the binding signal is 1.35 fold enrichment (6-mer frequency, TF over GST control) in the test with FEV; 1.42 fold enrichment (6-mer frequency, TF over GST control) with ETV5; 1.52 fold enrichment (6-mer frequency, TF over GST control) in the test with HSF1; 1.46 fold enrichment (6-mer frequency, TF over GST control) with SPIC; 1.49 fold enrichment (6-mer frequency, TF over GST control) with ELF4; 1.23 fold enrichment (6-mer frequency, TF over GST control) with ELK4. Further, the binding signal in the test with ETV2 was 1.49 fold enrichment (6-mer frequency, TF over GST control); with ELF3 it was 1.65 fold enrichment (6-mer frequency, TF over GST control); with CRX it was 1.45 fold enrichment (6-mer frequency, TF over GST control); with ETV1, 1.54 fold enrichment (6-mer frequency, TF over GST control).
